In PubChem BioAssay (Tox21):
Unmarked numbers belong to inactive results. Active and inactive are the calls of the source. The call rests on the fitted dose curve; in most records, active means well fitted curve in the direction sought with a large enough effect in the repeat runs; inconclusive means weak or mixed curves; inactive means flat fitted curve, though single readings scatter.

assay: qHTS assay to test for compound auto fluorescence at 590 nm (red) in HEK293 cell free culture (AID 720683); conditions: cell-free medium autofluorescence, Ex540/Em590 red; series mostly up to 91.3 µM
Outline: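 Cell-free wells of DMEM with 10% FBS received compound, and intrinsic fluorescence was read at excitation/emission 540/590 nm. Values expressed as equivalence to Rose Bengal sodium.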
On the % scale 0 is the no-effect control and ±100 the full control effect.

| SMILES | outcome | fluorescence, % of fluorescent control |
| --- | --- | --- |
| Cc1cc2c(s1)Nc1ccccc1N=C2N1CCN(C)CC1 | inactive | – |
| CCC(=O)c1ccc2c(c1)N(CCCN(C)C)c1ccccc1S2 | inactive | – |
| CC(=O)Oc1cc(C(C)C)c(OCCN(C)C)cc1C | – | -0.128% [at 18.6 µM] |
| CC(C)=CCCC(C)CCOC=O (stereo unspecified) | inactive | – |
| CC1(C)C(=O)N(Cl)C(=O)N1Br | inactive | – |
| CCN(CC)CC1CCCCN1CC(=O)N1c2ccccc2C(=O)Nc2cccnc21 (stereo unspecified) | inactive | – |
| CC1=C(CC(=O)O)c2cc(F)ccc2/C1=C\c1ccc(S(C)(=O)=O)cc1 | inactive | – |
| Cc1ccc(C)c(N)c1 | inactive | – |
| CC1(O)CSC(C)(O)CS1 (stereo unspecified) | inactive | – |
| CCN(CC)CCOc1ccc(Cc2ccccc2)cc1 | inactive | – |
| CC(C)O | inactive | – |
| CC1CN(c2ccccc2)NC1=O (stereo unspecified) | inactive | – |
| Cc1c[nH]c(=S)[nH]c1=O | inactive | – |
| O=C(CC(=O)C(F)(F)F)c1ccccc1 | inactive | – |
| CCCCN1C[C@H](O)[C@@H](O)[C@H](O)[C@H]1CO | inactive | – |
| CCCCCCOc1ccc(N)cc1 | inactive | – |
| CC1=NN(c2cc(Cl)c(S(=O)(=O)O)cc2Cl)C(=O)C1N=Nc1ccc(S(=O)(=O)O)cc1 (stereo unspecified) | inactive | – |
| CC(C)(C)C1CCCCC1=O (stereo unspecified) | inactive | – |
| Clc1cccc(-c2cc(Cl)cc(Cl)c2)c1 | inactive | – |
| CCCCCCCCc1ccc(S(=O)(=O)O)cc1 | inactive | – |
| O=C(Cl)c1cccc([N+](=O)[O-])c1 | inactive | – |
| C=O | inactive | – |
| Cc1c(N)cccc1N | inactive | – |
| CCCCCCCCCCCCCCCCOP(=O)([O-])OCC[N+](C)(C)C | inactive | – |
| CN(CCCN1c2ccccc2CCc2ccccc21)CC(=O)c1ccc(Cl)cc1 | inactive | – |
| O=C1CCCCCCCCCCC(=O)OCCO1 | inactive | – |
| CCOC(=O)CS | inactive | – |
| O=C1Nc2ccc([N+](=O)[O-])cc2C1=O | inactive | – |

assay: qHTS assay to test for compound auto fluorescence at 590 nm (red) in HepG2 cell free culture (AID 720684); conditions: cell-free medium autofluorescence, red 540/590 nm; series mostly up to 91.3 µM
Outline: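 Auto fluorescence equivalency versus Rose Bengal sodium, red channel Ex/Em 540/590 nm; compounds in cell-free MEM/10% FBS; DMSO vehicle control.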

| SMILES | outcome | fluorescence, % of Rose Bengal |
| --- | --- | --- |
| NC1=NCC2c3ccccc3Cc3ccccc3N12 (stereo unspecified) | inactive | – |
| CCC(=O)c1ccc2c(c1)N(CCCN(C)C)c1ccccc1S2 | inactive | – |
| CC(=O)Oc1cc(C(C)C)c(OCCN(C)C)cc1C | – | -0.418% [at 18.6 µM] |
| CC(C)=CCCC(C)CCOC=O (stereo unspecified) | inactive | – |
| CC1(C)C(=O)N(Cl)C(=O)N1Br | inactive | – |
| CC1=C(CC(=O)O)c2cc(F)ccc2/C1=C\c1ccc(S(C)(=O)=O)cc1 | inactive | – |
| Cc1ccc(C)c(N)c1 | inactive | – |
| CCN(CC)CCOc1ccc(Cc2ccccc2)cc1 | inactive | – |
| CC(C)O | inactive | – |
| O=c1[nH]c(=O)n([C@H]2C[C@H](O)[C@@H](CO)O2)cc1C(F)(F)F | inactive | – |
| Cc1c[nH]c(=S)[nH]c1=O | inactive | – |
| O=C(CC(=O)C(F)(F)F)c1ccccc1 | inactive | – |
| CCCCN1C[C@H](O)[C@@H](O)[C@H](O)[C@H]1CO | inactive | – |
| CC1=NN(c2cc(Cl)c(S(=O)(=O)O)cc2Cl)C(=O)C1N=Nc1ccc(S(=O)(=O)O)cc1 (stereo unspecified) | inactive | – |
| CC(C)(C)C1CCCCC1=O (stereo unspecified) | inactive | – |
| CN1C(=O)CC(c2ccccc2)C1=O (stereo unspecified) | inactive | – |
| Clc1cccc(-c2cc(Cl)cc(Cl)c2)c1 | inactive | – |
| CCCCCCCCc1ccc(S(=O)(=O)O)cc1 | inactive | – |
| O=C(Cl)c1cccc([N+](=O)[O-])c1 | inactive | – |
| C=O | inactive | – |
| COc1ccc(Nc2ccc(OC)cc2)cc1 | inactive | – |
| CCCCCCCCCCCCCCCCOP(=O)([O-])OCC[N+](C)(C)C | inactive | – |
| CN(CCCN1c2ccccc2CCc2ccccc21)CC(=O)c1ccc(Cl)cc1 | inactive | – |
| O=C1CCCCCCCCCCC(=O)OCCO1 | inactive | – |
| CCOC(=O)CS | inactive | – |
| CCOC(=O)COc1ccc2c(c1)CC(NCC(O)c1cccc(Cl)c1)CC2 (stereo unspecified) | inactive | – |
| CCCCC(=O)O[C@]1(C(=O)CO)[C@H](C)C[C@H]2[C@@H]3CCC4=CC(=O)C=C[C@]4(C)[C@@]3(F)[C@@H](O)C[C@@]21C | inactive | – |
| O=C1Nc2ccc([N+](=O)[O-])cc2C1=O | inactive | – |
